# Inconclusive results are not listed. A call without a number means that no potency is given here. Some compounds were tested as several samples or in several runs, with calls that do not always agree. Active and inactive are the calls of the source. Unless noted, calls follow the shape of the dose curve; as a rule, active = well fitted curve in the direction sought with a large enough effect; inconclusive = small, poorly fitted or top-dose-only effect, or another doubt; inactive = no such curve, though single readings can be large; an effect the other way counts as inactive or inconclusive.
# What was measured:
# [1] = Validation screen for small molecules that induce DNA re-replication in MCF 10A normal breast cells (AID 463097); also: nearly all actives have a fitted effect of over 60% in size
# In short: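 Readout: Hoechst nuclear fluorescence intensity, 405 ex / 500-530 em, by scanning plate imager; re-replication scored as increase in nuclei with elevated DNA content. Cells exposed to compound 48 hr, 37 C, 5% CO2 beforehand.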
# [2] = target: DNA polymerase III PolC-type (Bacillus subtilis (strain 168)) (UniProt P13267); assay: qHTS Validation Assay for the Inhibitors of DNA Replication in Gram-Positive Bacteria (AID 485295);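 also: PicoGreen fluorescence of double-stranded DNA made on primed circular M13 template; series mostly up to about 57 µM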
# Chain of DNA polymerase III PolC-type (Bacillus subtilis (strain 168)) (P13267 whole entry, looked up): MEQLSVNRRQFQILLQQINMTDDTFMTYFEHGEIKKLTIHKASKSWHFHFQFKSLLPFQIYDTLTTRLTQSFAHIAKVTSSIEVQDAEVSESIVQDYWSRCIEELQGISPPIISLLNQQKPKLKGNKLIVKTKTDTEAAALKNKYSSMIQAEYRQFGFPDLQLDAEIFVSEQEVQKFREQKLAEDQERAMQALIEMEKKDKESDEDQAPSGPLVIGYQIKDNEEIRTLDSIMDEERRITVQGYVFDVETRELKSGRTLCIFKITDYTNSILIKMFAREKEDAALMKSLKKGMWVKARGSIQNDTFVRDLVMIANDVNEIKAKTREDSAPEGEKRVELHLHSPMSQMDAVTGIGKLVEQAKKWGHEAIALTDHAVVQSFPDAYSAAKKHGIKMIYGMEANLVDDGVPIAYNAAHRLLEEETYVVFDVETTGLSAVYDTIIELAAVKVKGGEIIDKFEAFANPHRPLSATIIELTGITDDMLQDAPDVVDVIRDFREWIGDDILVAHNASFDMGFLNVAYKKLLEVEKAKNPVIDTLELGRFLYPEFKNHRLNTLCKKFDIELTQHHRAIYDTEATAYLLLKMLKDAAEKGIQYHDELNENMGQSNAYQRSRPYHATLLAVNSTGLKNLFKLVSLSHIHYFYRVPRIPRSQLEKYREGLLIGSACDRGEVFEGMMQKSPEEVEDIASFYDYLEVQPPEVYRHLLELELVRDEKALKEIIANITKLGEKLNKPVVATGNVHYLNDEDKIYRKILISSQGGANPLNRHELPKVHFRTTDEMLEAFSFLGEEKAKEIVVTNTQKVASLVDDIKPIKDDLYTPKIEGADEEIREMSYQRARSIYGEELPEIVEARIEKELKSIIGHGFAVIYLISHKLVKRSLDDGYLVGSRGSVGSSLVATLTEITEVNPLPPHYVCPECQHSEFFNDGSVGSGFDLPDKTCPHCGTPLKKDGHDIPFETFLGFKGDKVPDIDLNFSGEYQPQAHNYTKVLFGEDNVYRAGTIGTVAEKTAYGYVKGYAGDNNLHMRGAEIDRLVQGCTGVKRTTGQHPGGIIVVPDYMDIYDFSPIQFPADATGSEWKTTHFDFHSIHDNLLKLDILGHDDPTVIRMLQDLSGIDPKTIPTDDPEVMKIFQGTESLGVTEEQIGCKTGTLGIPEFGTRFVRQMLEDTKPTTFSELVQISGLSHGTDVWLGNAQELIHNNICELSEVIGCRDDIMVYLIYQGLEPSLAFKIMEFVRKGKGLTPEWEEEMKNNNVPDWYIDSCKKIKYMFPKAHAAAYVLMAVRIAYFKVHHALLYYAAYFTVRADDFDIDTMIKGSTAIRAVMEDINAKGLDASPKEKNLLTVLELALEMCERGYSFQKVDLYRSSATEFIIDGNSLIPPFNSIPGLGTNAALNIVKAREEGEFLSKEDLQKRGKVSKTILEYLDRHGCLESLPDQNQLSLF
# In short: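 Reconstituted B. subtilis holoenzyme (Pol III, beta clamp, SSB, primase) was preincubated with compound at room temperature, then given single-stranded circular M13Gori plus dNTPs and NTPs. EDTA-containing PicoGreen stopped the reaction, and dsDNA product was read by fluorescence.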
# [3] = target: Tumor susceptibility gene 101 protein (Homo sapiens) (UniProt Q99816); assay: qHTS Validation Assay for Iinhibitors of HIV-1 Budding by Blocking the Interaction of PTAP/TSG101 (AID 485342; calls by dose curve)
# In short: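 Tsg101 binding domain (10 uM final) in pH 7.5 HEPES/NaCl/Tween 20/EDTA/TCEP buffer was mixed with pin-transferred compounds, then FITC-labeled PTAP peptide (50 nM final) was added; after 20 min at r.t., fluorescence polarization was read.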
# [4] = qHTS Validation Assay to Find Inhibitors of Chronic Active B-Cell Receptor Signaling (AID 485345; active = well fitted curve in the direction sought with a large enough effect in the main read-out, with a control signal flat, not every such curve was filed as active; also: potency is read from the fitted curve at half-maximal effect)
# In short: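 TMD8 ABC-DLBCL cells with dox-inducible green luciferase–IκBα fusion and red native luciferase; compounds 46 uM–3 nM, 4 h at 37C with doxycycline in 0.5% FBS IMDM. Green/red ratio normalized to basal and 10 uM MG-132.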
# [5] = Quantitative high throughput screen for delayed death inhibitors of the malarial parasite plastid, 48 hour incubation (AID 488752); also: nearly all actives have a fitted effect of over 65% in size; also: potency is read from the fitted curve at half-maximal effect
# In short: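 First, compound was pinned into RPMI 1640 medium containing 0.5% Albumax. Next, reporter-parasite-infected erythrocytes were added to 2% hematocrit and 0.1% parasitemia. After 48 h at 37 C under 5% CO2, luciferase detection reagent was added and luminescence read.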
# [6] = target: Thioredoxin reductase 1, cytoplasmic (Rattus norvegicus) (UniProt O89049); assay: qHTS Assay for Substrates of Mammalian Selenoprotein Thioredoxin Reductase 1 (TrxR1) (AID 488772);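 also: series mostly up to about 57 µM; a drop in NADPH fluorescence below the no-compound background marks a TrxR1 substrate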
# Chain of Thioredoxin reductase 1, cytoplasmic (Rattus norvegicus) (O89049 whole entry, looked up): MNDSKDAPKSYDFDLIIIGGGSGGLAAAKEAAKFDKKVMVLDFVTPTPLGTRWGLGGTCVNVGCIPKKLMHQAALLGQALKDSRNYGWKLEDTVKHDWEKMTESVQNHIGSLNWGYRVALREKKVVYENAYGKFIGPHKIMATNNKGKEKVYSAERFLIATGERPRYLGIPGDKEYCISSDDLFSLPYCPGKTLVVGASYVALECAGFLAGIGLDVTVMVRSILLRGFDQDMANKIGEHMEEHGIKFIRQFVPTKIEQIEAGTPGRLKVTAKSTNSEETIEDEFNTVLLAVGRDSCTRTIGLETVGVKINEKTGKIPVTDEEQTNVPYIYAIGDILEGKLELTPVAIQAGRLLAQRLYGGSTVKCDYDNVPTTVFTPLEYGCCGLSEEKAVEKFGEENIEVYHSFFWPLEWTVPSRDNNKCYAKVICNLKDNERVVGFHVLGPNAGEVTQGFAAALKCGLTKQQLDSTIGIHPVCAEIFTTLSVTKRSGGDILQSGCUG
# In short: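 In this dual-purpose format, potential substrates are identified from the first fluorescence read after selenite addition, not from the 8-minute delta. Rat enzyme is preincubated with NADPH and then with compound at ~22 deg C.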
# [7] = target: Thioredoxin reductase 1, cytoplasmic (Rattus norvegicus) (UniProt O89049); assay: qHTS Assay for Inhibitors of Mammalian Selenoprotein Thioredoxin Reductase 1 (TrxR1) (AID 488773); details: Potency: inhibition;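 also: drop in NADPH fluorescence over an 8 min run after selenite addition; series mostly up to about 57 µM; nearly all actives have a fitted effect of over 40% in size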
# In short: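 Inhibition is scored from the loss of NADPH fluorescence between first and last reads of an 8-min kinetic run. Selenite (400 uM) was the substrate, added after 15 min compound preincubation at room temperature.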
# [8] = target: Flap endonuclease 1 (Homo sapiens) (UniProt P39748); assay: qHTS Validation Assay for the Inhibitors of Human Flap endonuclease 1 (FEN1) (AID 488816); also: potency is read from the fitted curve at half-maximal effect
# Chain of Flap endonuclease 1 (Homo sapiens) (P39748 whole entry, looked up): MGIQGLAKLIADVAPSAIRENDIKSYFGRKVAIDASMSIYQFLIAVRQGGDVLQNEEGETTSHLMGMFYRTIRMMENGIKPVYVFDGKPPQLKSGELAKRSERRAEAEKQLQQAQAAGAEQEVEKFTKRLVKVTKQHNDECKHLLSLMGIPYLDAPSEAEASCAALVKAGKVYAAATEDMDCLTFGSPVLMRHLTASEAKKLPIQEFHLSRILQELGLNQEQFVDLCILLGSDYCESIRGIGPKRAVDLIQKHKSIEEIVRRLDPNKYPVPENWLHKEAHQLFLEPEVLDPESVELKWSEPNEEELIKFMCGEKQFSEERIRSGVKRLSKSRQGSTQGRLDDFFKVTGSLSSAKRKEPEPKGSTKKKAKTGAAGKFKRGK
# In short: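 Steps: add FEN1 (10 nM reagent) or buffer only; pin compounds; hold 15 min at room temperature; start with substrate, 50 nM final; read at 0 and 15 min; correct, normalize and fit a four-parameter Hill curve.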
# [9] = target: M-phase phosphoprotein 8 (Homo sapiens) (UniProt Q99549); assay: qHTS Validation Assay for Inhibitors for MPP8 Chromodomain Interactions with Methylated Histone Tails (AID 488949); also: nearly all actives have a fitted effect of over 55% in size; also: potency is read from the fitted curve at half-maximal effect
# In short: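 MPP8 (50 nM) was preincubated with biotinylated H3(1-18)K9me3 peptide (50 nM) in PBS pH 7.4, 0.01% Tween-20 for 30 min at room temperature, then with compounds for 30 min; binding was detected by AlphaScreen.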
# [10] = target: Chromobox protein homolog 1 (Homo sapiens) (UniProt P83916); assay: qHTS Validation Assay for Inhibitors of HP1-beta Chromodomain Interactions with Methylated Histone Tails (AID 488953); also: nearly all actives have a fitted effect of over 50% in size; also: potency is read from the fitted curve at half-maximal effect
# In short: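 Disruption of preformed HP1-beta:H3K9me3 peptide complexes (both 50 nM, PBS pH 7.4 with 0.01% Tween-20) is measured by AlphaScreen after 30 min compound exposure at room temperature, using streptavidin donor and nickel chelate acceptor beads at 10 ug/mL final.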
# [11] = target: Methanococcus maripaludis chaperonin (MmCpn) (UniProt Q6LX38); assay: High-Throughput Screening for Modulators of Cytosolic Chaperonin Activity: MmCpn Primary Screen (AID 488978);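 also: 50 nM MmCpn enzyme hydrolysing 30 µM ATP at 37 °C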
# Chain of Methanococcus maripaludis chaperonin (MmCpn) (Q6LX38 1-543): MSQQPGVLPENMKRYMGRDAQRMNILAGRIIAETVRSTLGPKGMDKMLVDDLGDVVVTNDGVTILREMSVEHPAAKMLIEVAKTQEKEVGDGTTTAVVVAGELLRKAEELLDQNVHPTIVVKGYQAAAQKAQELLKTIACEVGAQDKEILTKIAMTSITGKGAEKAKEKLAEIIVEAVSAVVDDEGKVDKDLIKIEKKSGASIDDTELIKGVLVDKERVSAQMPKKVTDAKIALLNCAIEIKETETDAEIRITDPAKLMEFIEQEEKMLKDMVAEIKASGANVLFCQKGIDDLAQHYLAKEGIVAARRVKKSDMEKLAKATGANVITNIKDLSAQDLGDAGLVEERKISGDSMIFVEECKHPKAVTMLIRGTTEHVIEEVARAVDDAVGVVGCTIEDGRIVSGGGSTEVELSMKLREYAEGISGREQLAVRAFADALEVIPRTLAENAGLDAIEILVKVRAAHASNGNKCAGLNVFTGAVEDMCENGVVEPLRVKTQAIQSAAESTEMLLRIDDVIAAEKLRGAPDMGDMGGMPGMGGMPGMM
# In short: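 MmCpn (50 nM final) was preincubated with compound 5 min at RT, then 30 uM ATP (final) was added and the reaction ran 10 min at 37C. ADP produced was detected by Transcreener HTRF (ex 320 nm; em 590/665 nm).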
# [12] = target: Transient receptor potential cation channel subfamily V member 1 (Homo sapiens) (UniProt Q8NER1); assay: HTS Assay for Compounds that Act as Enhancers of the Vanilloid Receptor 1 (AID 488979)
# Chain of Transient receptor potential cation channel subfamily V member 1 (Homo sapiens) (Q8NER1 whole entry, looked up): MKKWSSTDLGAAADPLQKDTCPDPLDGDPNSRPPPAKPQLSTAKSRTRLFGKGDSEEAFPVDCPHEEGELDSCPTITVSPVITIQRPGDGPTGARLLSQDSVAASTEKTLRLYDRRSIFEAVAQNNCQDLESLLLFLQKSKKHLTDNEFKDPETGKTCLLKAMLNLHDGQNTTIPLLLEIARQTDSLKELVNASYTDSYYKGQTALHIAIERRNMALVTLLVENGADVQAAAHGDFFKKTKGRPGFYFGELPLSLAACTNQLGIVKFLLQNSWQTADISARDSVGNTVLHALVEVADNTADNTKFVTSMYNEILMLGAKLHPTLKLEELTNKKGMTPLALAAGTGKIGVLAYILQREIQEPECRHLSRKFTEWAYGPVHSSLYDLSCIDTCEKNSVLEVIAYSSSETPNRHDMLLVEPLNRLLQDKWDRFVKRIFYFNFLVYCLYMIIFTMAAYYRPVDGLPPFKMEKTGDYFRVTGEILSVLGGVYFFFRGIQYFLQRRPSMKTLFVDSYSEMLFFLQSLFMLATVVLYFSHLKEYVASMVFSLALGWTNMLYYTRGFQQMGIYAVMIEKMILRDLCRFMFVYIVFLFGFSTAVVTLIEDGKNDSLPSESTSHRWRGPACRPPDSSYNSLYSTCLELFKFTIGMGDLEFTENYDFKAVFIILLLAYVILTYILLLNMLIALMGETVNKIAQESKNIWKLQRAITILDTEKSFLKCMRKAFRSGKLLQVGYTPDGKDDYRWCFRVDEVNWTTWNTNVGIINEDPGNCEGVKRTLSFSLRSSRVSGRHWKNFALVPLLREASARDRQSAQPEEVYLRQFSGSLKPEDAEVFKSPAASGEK
# In short: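 TRPV1-expressing cells loaded with Fluo-8 calcium dye; compounds added and calcium influx read kinetically for 3 min (agonist phase), then capsaicin at EC20 added and read 2 min more for enhancement. Fluorescence ex 480/em 520 nm.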
# [13] = target: Thyrotropin receptor (Homo sapiens) (UniProt P16473); assay: qHTS Assay for Antagonists of the Thyroid Stimulating Hormone Receptor (AID 488980); also: series mostly up to about 58 µM
# In short: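 HEK293 cells transfected with human TSHR, suspended in HEPES-buffered HBSS with 70 uM RO 20-1724, were treated with compounds plus TSH at EC80 (4 nM final). cAMP was measured by competitive HTRF (cryptate anti-cAMP antibody, cAMP-d2 acceptor).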
# [14] = target: D(1A) dopamine receptor (Homo sapiens) (UniProt P21728); assay: HTS Assay for Allosteric Agonists of the Human D1 Dopamine Receptor: Primary Screen for Agonists (AID 488981); also: potency is read from the fitted curve at half-maximal effect
# Chain of D(1A) dopamine receptor (Homo sapiens) (P21728 whole entry, looked up): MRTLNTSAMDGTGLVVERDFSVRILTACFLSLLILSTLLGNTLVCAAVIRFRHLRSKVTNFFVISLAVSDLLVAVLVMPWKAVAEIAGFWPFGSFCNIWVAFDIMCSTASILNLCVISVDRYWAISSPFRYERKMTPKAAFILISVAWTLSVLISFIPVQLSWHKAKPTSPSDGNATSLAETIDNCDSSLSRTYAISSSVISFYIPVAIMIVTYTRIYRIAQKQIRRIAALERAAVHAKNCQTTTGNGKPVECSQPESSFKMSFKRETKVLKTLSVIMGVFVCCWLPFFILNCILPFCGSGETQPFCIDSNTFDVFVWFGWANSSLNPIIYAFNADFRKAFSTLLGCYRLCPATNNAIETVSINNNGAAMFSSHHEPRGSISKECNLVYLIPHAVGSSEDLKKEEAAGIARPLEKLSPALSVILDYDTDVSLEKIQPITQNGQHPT
# In short: (§1)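 Tetracycline-induced HEK293 T-REx cells force-coupled to calcium signalling were incubated overnight at 30 C and dye-loaded at room temperature. Calcium flux over 180 s after compound addition flagged agonists; a further 180 s read after EC20 dopamine flagged potentiators.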
# [15] = target: D(1A) dopamine receptor (Homo sapiens) (UniProt P21728); assay: HTS Assay for Allosteric Agonists of the Human D1 Dopamine Receptor: Primary Screen for Potentiators (AID 488982)
# In short: as §1
# [16] = target: D(1A) dopamine receptor (Homo sapiens) (UniProt P21728); assay: HTS Assay for Allosteric Agonists of the Human D1 Dopamine Receptor: Primary Screen for Antagonists (AID 488983);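 also: calcium flux response to an EC80 dopamine challenge measured with no-wash dye; nearly all actives have a fitted effect of over 65% in size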; also: potency is read from the fitted curve at half-maximal effect
# In short: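 Kinetic fluorescence at 1 cycle/sec tracked intracellular calcium in force-coupled, tetracycline-inducible HEK293 T-REx D1 cells. Loss of response to an EC80 dopamine dose, given 180 s after compound, marked antagonists.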
# [17] = target: Ubiquitin carboxyl-terminal hydrolase 2 (Homo sapiens) (UniProt O75604); assay: qHTS Validation Assay for Inhibitors of Ubiquitin-specific Protease USP2a Using CHOP2 as the Reporter (AID 463106)
# In short: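 Inhibition is expressed relative to NEM as the full-inhibition control, with concentration-response curves classed by fit quality, magnitude and activity. Enzyme (USP2 core, 10nM) meets 25nM Ub-CHOP2 after compound preincubation; readings are taken at 60min.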
# [18] = target: Beta-2 adrenergic receptor (Homo sapiens) (UniProt P07550); assay: qHTS validation assay of beta-arrestin-biased ligands of beta2-adrenergic receptor (AID 485366)
# Chain of Beta-2 adrenergic receptor (Homo sapiens) (P07550 whole entry, looked up): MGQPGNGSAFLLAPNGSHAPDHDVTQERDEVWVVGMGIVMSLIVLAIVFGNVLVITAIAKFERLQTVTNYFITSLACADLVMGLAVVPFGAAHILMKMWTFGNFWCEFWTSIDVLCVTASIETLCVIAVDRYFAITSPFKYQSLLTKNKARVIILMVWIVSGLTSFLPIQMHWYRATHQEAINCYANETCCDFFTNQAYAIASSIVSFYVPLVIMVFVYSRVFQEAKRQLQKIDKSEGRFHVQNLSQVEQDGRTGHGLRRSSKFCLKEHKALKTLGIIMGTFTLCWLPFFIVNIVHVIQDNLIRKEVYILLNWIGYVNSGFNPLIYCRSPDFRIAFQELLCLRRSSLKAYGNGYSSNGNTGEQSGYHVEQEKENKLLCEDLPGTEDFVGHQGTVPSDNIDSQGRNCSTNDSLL
# In short: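 qHTS, Tango cells, 1500 cells/well, DMEM + 1% FBS. Cpd 18 hr at 37 degrees C. Luciferin/ATP/CoA detection mix, 15 min RT, luminescence read. %Activity from corrected signal; CRC fit, curve class.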
# [19] = target: ATP-dependent 6-phosphofructokinase (Trypanosoma brucei brucei) (UniProt O15648); assay: qHTS Validation Assay to Find Inhibitors of T. brucei phosphofructokinase (AID 485368); details: outcome: dose series up to 57.5 µM
# Chain of ATP-dependent 6-phosphofructokinase (Trypanosoma brucei brucei) (O15648 whole entry, looked up): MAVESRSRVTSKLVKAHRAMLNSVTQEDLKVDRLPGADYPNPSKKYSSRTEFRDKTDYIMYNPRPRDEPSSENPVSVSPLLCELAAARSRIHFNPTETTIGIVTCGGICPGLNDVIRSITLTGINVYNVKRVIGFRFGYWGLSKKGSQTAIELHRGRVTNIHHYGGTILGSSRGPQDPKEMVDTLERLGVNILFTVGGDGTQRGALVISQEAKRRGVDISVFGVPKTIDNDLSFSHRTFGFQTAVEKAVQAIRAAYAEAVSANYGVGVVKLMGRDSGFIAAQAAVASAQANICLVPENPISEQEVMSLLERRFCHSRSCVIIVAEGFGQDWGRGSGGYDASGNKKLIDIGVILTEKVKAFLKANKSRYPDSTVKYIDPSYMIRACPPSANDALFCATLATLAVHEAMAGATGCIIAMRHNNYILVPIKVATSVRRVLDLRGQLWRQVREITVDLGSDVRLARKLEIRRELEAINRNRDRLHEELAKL
# In short: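 Luminescent ADP detection measures PFK turnover of fructose-6-phosphate (0.5 mM) with ATP (0.1 mM) at pH 8.0. Reaction runs 45 min at room temperature with 1.25 nM enzyme; inhibitors tested as titrations up to 57 uM.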
# [20] = Quantitative high throughput screen for delayed death inhibitors of the malarial parasite plastid, 96 hour incubation (AID 488745); also: potency is read from the fitted curve at half-maximal effect; nearly all actives have a fitted effect of over 70% in size
# In short: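 Readout is firefly luciferase luminescence from an integrated reporter in P. falciparum; lower signal marks inhibited growth. Cultures at 2% hematocrit and 0.1% parasitemia were treated with compound across two generations (96 h, 37 C, 5% CO2).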
Structure (SMILES),Potency [1],Potency [2],outcome [3],Potency [4],Potency [5],outcome [6],Potency [7],Potency [8],Potency [9],Potency [10],outcome [11],outcome [12],outcome [13],Potency [14],Potency [15],Potency [16],outcome [17],outcome [18],outcome [19],Potency [20]
C=CCc1ccccc1OCC(O)CNC(C)C (stereo not drawn),inactive,inactive,inactive,inactive,inactive,inactive,inactive,inactive,inactive,inactive,inactive,inactive,inactive,inactive,inactive,inactive,–,–,–,–
CCOC(=O)C1=C(C)NC(C)=C(C(=O)OC)C1c1cccc([N+](=O)[O-])c1 (stereo not drawn),–,inactive,inactive,9.2 µM (active),–,inactive,inactive,inactive,inactive,–,inactive,inactive,inactive,inactive,–,–,inactive,inactive,–,–
COC(=O)C1=C(C)NC(C)=C(C(=O)OCCN(C)Cc2ccccc2)C1c1cccc([N+](=O)[O-])c1 (stereo not drawn),–,inactive,inactive,–,2.94 µM (active),–,inactive,–,–,–,inactive,inactive,inactive,inactive,inactive,7.08 µM (active),inactive,inactive,inactive,3.29 µM (active)
COc1ccc2c(c1OC)C(=O)O[C@@H]2[C@H]1c2c(cc3c(c2OC)OCO3)CCN1C,–,inactive,inactive,inactive,–,inactive,inactive,inactive,inactive,–,inactive,–,–,inactive,inactive,inactive,inactive,inactive,inactive,–
C[C@@H](O)[C@H]1C(=O)N2C(C(=O)O)=C(SCCN=CN)C[C@H]12,–,inactive,inactive,inactive,–,inactive,–,inactive,inactive,inactive,inactive,–,–,inactive,inactive,inactive,inactive,inactive,inactive,–
CN(C)CCCN1c2ccccc2Sc2ccc(C(F)(F)F)cc21,–,inactive,inactive,inactive,–,–,–,–,inactive,–,inactive,–,inactive,inactive,inactive,1.26 µM (active),inactive,inactive,–,–
C[C@]12CC[C@@H]3c4ccc(O)cc4C[C@@H](CCCCCCCCCS(=O)CCCC(F)(F)C(F)(F)F)[C@H]3[C@@H]1CC[C@@H]2O (stereo partly drawn),–,inactive,inactive,–,–,–,inactive,inactive,inactive,inactive,inactive,–,–,inactive,inactive,inactive,inactive,inactive,inactive,–
Nc1nc(N)c2nc(-c3ccccc3)c(N)nc2n1,–,inactive,inactive,–,–,–,–,inactive,inactive,–,inactive,inactive,inactive,–,inactive,inactive,–,inactive,–,–
CC(C)(Oc1ccc(CCNC(=O)c2ccc(Cl)cc2)cc1)C(=O)O,–,inactive,inactive,inactive,–,inactive,inactive,inactive,inactive,inactive,inactive,–,–,inactive,inactive,inactive,–,inactive,inactive,–
CC1=C(C)C(=O)C(CCCCC#CCCCC#CCO)=C(C)C1=O,–,inactive,inactive,16.4 µM (active),8.28 µM (active),inactive,–,inactive,31.6 µM (active),31.6 µM (active),inactive,–,inactive,–,inactive,inactive,–,inactive,–,–
CN1C(=O)CC[C@H]1c1cccnc1,–,inactive,inactive,inactive,–,inactive,inactive,inactive,inactive,inactive,inactive,–,–,–,inactive,inactive,–,inactive,inactive,–
CCCCNc1c(C(=O)OCC)c(C)nc2c1cnn2CC,–,inactive,inactive,–,–,–,–,inactive,inactive,inactive,inactive,–,inactive,inactive,inactive,–,inactive,inactive,–,–
CN(C)[C@@H]1C(=O)C(C(N)=O)=C(O)[C@@]2(O)C(=O)C3=C(O)c4c(O)ccc(Cl)c4[C@@H](O)[C@H]3C[C@@H]12,–,inactive,inactive,inactive,–,inactive,–,29.9 µM (active),–,–,inactive,–,–,inactive,inactive,inactive,inactive,inactive,–,–
COC(=O)C1=C(C)NC(C)=C(C(=O)OC(C)(C)CN(C)CCC(c2ccccc2)c2ccccc2)C1c1cccc([N+](=O)[O-])c1 (stereo not drawn),–,inactive,inactive,inactive,–,–,–,inactive,–,25.1 µM (active),inactive,–,–,inactive,inactive,inactive,–,inactive,inactive,–
NC(=O)c1cn(Cc2c(F)cccc2F)nn1,–,inactive,inactive,inactive,–,inactive,–,inactive,inactive,0.006 µM (active),inactive,–,–,inactive,inactive,inactive,inactive,inactive,–,–
Cc1cc(C)c(/C=C2\C(=O)Nc3ccccc32)[nH]1,–,inactive,–,–,–,inactive,inactive,inactive,7.94 µM (active) and inactive,–,inactive,–,inactive,15.8 µM (active),inactive,inactive,–,inactive,inactive,–
